From PubChem BioAssay
BAZ2B inh = BAZ2B (human) inhibition; Q9UIF8; AlphaScreen BAZ2B-H3K14Ac peptide displacement; Potency, µM (doses to about 114 µM), most hits filed as inhibitors; hit rate 4.4% among 360,000; AID 504333; also: nearly all actives have a fitted effect of over 60% in size
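Inhibition is scored as reduced AlphaScreen emission. The BAZ2B/b-H3(5-23)K14Ac complex (50 nM each) in PBS pH 7.4, 0.01% Tween-20 meets compound (up to 110 uM) for 30 min at RT before bead addition.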
HP1b binding inh = inhibitors of HP1-beta chromodomain binding to methylated histone tails; P83916; AlphaScreen HP1-beta / biotin-H3K9me3 peptide binding; Potency, µM (titrated, usually from 114 µM), actives largely listed as inhibitors; hit rate 0.56% among 390,000; AID 540317; also: nearly all actives have a fitted effect of over 70% in size
Target sequence (P83916 whole entry, looked up): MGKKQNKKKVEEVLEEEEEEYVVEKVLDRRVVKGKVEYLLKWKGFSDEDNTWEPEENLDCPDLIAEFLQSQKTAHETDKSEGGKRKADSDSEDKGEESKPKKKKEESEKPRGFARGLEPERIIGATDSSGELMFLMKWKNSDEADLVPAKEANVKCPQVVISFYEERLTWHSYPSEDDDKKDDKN
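AlphaScreen: HP1-beta (50 nM) preformed 30 min with biotin-H3(1-18)K9me3 peptide (50 nM) in PBS pH 7.4, 0.01% Tween-20. Compound added for 30 min at RT, then streptavidin donor/nickel chelate acceptor beads (10 ug/mL) for 30 min.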
G9a inh = blocks human histone lysine methyltransferase G9a | Potency, µM (top dose mostly 102 µM), usual class: inhibitors | Q96KQ7 | hit rate 8.8% among 350,000 | G9a H3K9 monomethylation, AlphaScreen, 2 h; also: nearly all actives have a fitted effect of over 75% in size
Target sequence (Q96KQ7 913-1193 limits assumed): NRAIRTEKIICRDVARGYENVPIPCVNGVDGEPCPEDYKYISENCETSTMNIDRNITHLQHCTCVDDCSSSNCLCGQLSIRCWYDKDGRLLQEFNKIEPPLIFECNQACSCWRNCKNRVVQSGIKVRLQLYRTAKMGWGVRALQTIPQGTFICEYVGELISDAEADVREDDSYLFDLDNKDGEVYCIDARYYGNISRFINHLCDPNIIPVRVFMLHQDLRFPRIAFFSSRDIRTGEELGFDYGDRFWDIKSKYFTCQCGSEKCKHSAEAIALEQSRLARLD
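G9a (20 nM) preincubated 15 min RT with compounds, then 500 nM biotinylated H3K9 peptide and 20 uM SAM added; 2 h RT reaction. Monomethyl-H3K9 product detected by AlphaScreen with anti-H3K9me1 antibody, streptavidin donor and anti-rabbit IgG acceptor beads.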
JMJD2A Tudor = JMJD2A Tudor domain (human) inhibition; Potency, µM (titrated, usually from 114 µM), most hits filed as inhibitors; hit rate 4.4% among 390,000; O75164; AlphaScreen JMJD2A-Tudor / H3K4me3 peptide binding; also: nearly all actives have a fitted effect of over 50% in size
Sfp inh = blocks B. subtilis Sfp PPTase activity. hit rate 3.5% among 310,000. Q9F4F7. AID 1490. Potency, µM, actives largely listed as inhibitors. Biochemical Sfp PPTase activity, qHTS;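 also: the enzyme is Sfp with the accession as filed and its product quenches rhodamine fluorescence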
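Step 1, compound plus 15 nM Sfp-PPTase, 15 min, room temperature. Step 2, add rhodamine-CoA (5 uM) and BHQ-2-YbbR (12.5 uM). Step 3, read 525/598 nm fluorescence at 0 and 30 min.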
Of the large screens only hits and unclear results are named; the others gave an inactive call. Compounds with a hit are over-represented: about 12% of the library has one in this group of screens. Calls follow the shape of the dose curve; as a rule, active = well fitted curve in the direction sought with a large enough effect; inconclusive = small, poorly fitted or top-dose-only effect, or another doubt; inactive = no such curve, though single readings can be large; an effect the other way counts as inactive or inconclusive.

COc1ccc(-c2csc(NC(=O)CSc3ccc(Br)cc3)n2)c(OC)c1	BAZ2B inh inconclusive, G9a inh 25.1µM
CC1CCCN(CCCOc2ccc(Cl)cc2Br)C1 (stereo not given)	HP1b binding inh inconclusive, G9a inh 10µM, JMJD2A Tudor 22µM
C#CCOCCOCCOCCNc1nc(N2CCN(C(=O)[C@H]([C@@H](C)O)n3cc(CCCCN)nn3)CC2)nc(N2CCN(C(=O)[C@H](C)n3cc(CCC(=O)O)nn3)CC2)n1	none (no result: BAZ2B inh, G9a inh, Sfp inh)
NC(=S)N/N=C\c1c2ccccc2cc2ccccc12	G9a inh 7.1µM
CC(=O)NC1C(=O)N(CCN2CCOCC2)c2ccc(Br)cc21 (stereo not given)	BAZ2B inh 10µM, HP1b binding inh inconclusive, G9a inh 3.16µM, JMJD2A Tudor 8.91µM, Sfp inh inconclusive
CC(=O)c1cccc(CN(C)CC2CCCN(CCc3ccccc3C)C2)c1 (stereo not given)	BAZ2B inh inconclusive
Cc1cc(C)nc(SCc2csc(N)n2)n1	G9a inh 50.1µM, Sfp inh 35.5µM
COc1ccccc1N1CCN(C(=O)CSc2nc3ccccc3[nH]2)CC1	G9a inh 7.94µM
CCC(C)C(=O)Nc1nnc(-c2cccs2)s1 (stereo not given)	G9a inh 14.1µM, Sfp inh 50.1µM
O=C(NCCc1cnc[nH]1)Nc1cccc(C(F)(F)F)c1	BAZ2B inh inconclusive
CCOC(=O)CC1=C(C(=O)OCC)C(c2ccc(OC)c(OC)c2)C(C#N)=C(N)O1 (stereo not given)	none
O=C(COC(=O)c1ccccc1OC(F)F)Nc1ccc2[nH]c(=O)[nH]c2c1	G9a inh 40µM (no result: Sfp inh)
COC(=O)C1C(=O)c2c(C)noc2CC1(C)C (stereo not given)	none
Cc1ccc2nc(/C(C#N)=C\c3cc(C)n(-c4cccc([N+](=O)[O-])c4)c3C)[nH]c2c1	BAZ2B inh inconclusive, G9a inh inconclusive, JMJD2A Tudor inconclusive
C=CCOc1c(CCC)cc(CCC)cc1C(N)=O	none
Cn1c2ccccc2c2c(=O)oc3ccccc3c21	none (no result: BAZ2B inh, G9a inh, Sfp inh)
CN1CCN(CC(O)COc2ccc(OCC(O)CN3CCN(C)CC3)cc2)CC1 (stereo not given)	none
O=C(COc1ccccc1)N1CCN(S(=O)(=O)c2cccc([N+](=O)[O-])c2)CC1	none
CN1CCN(C(=O)CN(c2ccccc2)S(=O)(=O)N(C)C)CC1	none
CCn1c(SCC(=O)Nc2cccc(NC(C)=O)c2)nnc1-c1ccco1	none
O=C(Cn1cnc([N+](=O)[O-])n1)N/N=C/c1ccccc1O	BAZ2B inh 14µM, JMJD2A Tudor inconclusive
COc1nccc(C(F)(F)F)c1C(=O)Nc1ccc(Cl)cc1	none
CCC1CCCCN1C(=O)COC(=O)COc1ccc(Br)cc1 (stereo not given)	none (no result: BAZ2B inh, G9a inh, Sfp inh)
COc1ccc(OCc2nn3c(Cn4cnc5ccccc54)nnc3s2)cc1	HP1b binding inh inconclusive, G9a inh 5.62µM, Sfp inh 25.1µM
CCOC(=O)N/N=C/C=C/c1ccccc1[N+](=O)[O-]	JMJD2A Tudor inconclusive
Cc1ccc(C)c(NC(=O)[C@@H]2CCCN2S(=O)(=O)c2ccccc2F)c1	none (no result: Sfp inh)
CNC(=O)COC(=O)/C=C/c1cn(-c2ccccc2)nc1-c1ccc(C)o1	Sfp inh 50µM (no result: G9a inh)
[O-]/[N+](=C\c1ccncc1)c1ccc(Br)cc1	BAZ2B inh inconclusive, G9a inh 39.8µM, Sfp inh inconclusive
CS(=O)(=O)c1nc(S(=O)(=O)c2ccc(Cl)cc2)c(NCc2ccccn2)s1	G9a inh 40µM
CN(C1CCS(=O)(=O)C1)S(=O)(=O)c1cccs1 (stereo not given)	none (no result: Sfp inh)
COc1ccc(CN2CCN(c3ccccc3OC)CC2)c(OC)c1	BAZ2B inh inconclusive, JMJD2A Tudor 20µM
O=C(O)/C=C/c1ccc(O)cc1	none (no result: BAZ2B inh, G9a inh, Sfp inh)
C[C@@H]1CC2[C@@H]3CC[C@H]4CC(=O)CC[C@]4(C)C3=CC[C@]2(C)[C@@]1(O)C(=O)CO (stereo not given in full)	G9a inh 56µM
COc1ccc(/C=C2\Oc3cc(OCC(=O)N4CCC(C(=O)O)CC4)ccc3C2=O)c(OC)c1	none (no result: G9a inh)
Cc1ccccc1OCC(=O)Nc1ccccc1-c1ccccc1NC(=O)COc1ccccc1C	G9a inh 50µM
O=C1CCN(Cc2ccccc2)C=C1c1ccc(Cl)cc1	none (no result: BAZ2B inh, G9a inh, Sfp inh)
O=C(NCc1cccnc1)c1ccc(Cn2c(=S)[nH]c3ccc(Br)cc3c2=O)cc1	BAZ2B inh inconclusive
Cc1cc(C([O-])=C(C(=S)Nc2ccc(F)cc2)[n+]2ccccc2)c(C)n1-c1ccc(F)cc1	HP1b binding inh 50.1µM (no result: BAZ2B inh, G9a inh, JMJD2A Tudor, Sfp inh)
CCC(O)CC(C(=O)NNc1ccccc1)C(=O)NNc1ccccc1 (stereo not given)	HP1b binding inh inconclusive, G9a inh 7.9µM
c1ccc2c(c1)ncn2CCCCOc1ccc2c(c1)CCC2	BAZ2B inh 28µM, HP1b binding inh 71µM, G9a inh 8.9µM, JMJD2A Tudor 2.8µM, Sfp inh 32µM
c1ccc(COc2cccc(CN3CCCCC3)c2)cc1	BAZ2B inh inconclusive, HP1b binding inh inconclusive, G9a inh 35.5µM, JMJD2A Tudor 25.1µM
CC(=O)c1ccc(OCc2ccc(C(=O)c3ccccc3)cc2)cc1	none
Cc1ccc(NC(=O)CSc2ncccc2C(=O)Oc2cccc([N+](=O)[O-])c2)cc1Cl	G9a inh 50µM, Sfp inh inconclusive
CC(=O)Nc1ccc(NC(=O)CSC2=NCCS2)cc1	G9a inh inconclusive
COCCNC(=S)Nc1ccc2nc(N3CCCC3)cc(C)c2c1	G9a inh 71µM
CCOc1cc(/C=C2/NC(=O)NC2=O)cc(Br)c1OCc1ccc(C(=O)O)cc1	BAZ2B inh 71µM, HP1b binding inh inconclusive, G9a inh 45µM, JMJD2A Tudor inconclusive
O=C1NC2(CCCCCC2)C(=O)N1Cc1ccc([N+](=O)[O-])cc1	none
COC(=O)/C=C1/SC(=NC(=O)c2cccc([N+](=O)[O-])c2)NC1=O	BAZ2B inh inconclusive, G9a inh 20µM
Cc1ccccc1NS(=O)(=O)c1nnc(NC(=O)c2ccc(Br)cc2)s1	none
CNS(=O)(=O)c1ccc(NC(=O)c2ccoc2C)cc1	none
O=C1CSC(=Nc2ccc(Cl)cc2)N1Cc1cccnc1	none
Cc1cc(=O)c(C(=O)O)cn1Nc1ccc(F)cc1	BAZ2B inh inconclusive, G9a inh inconclusive, JMJD2A Tudor 50.1µM
O=C(c1cnccn1)N(Cc1cccs1)C1(C(=O)NC2CCCC2)CCCCC1	none
Cc1cccc(NC(=S)NCc2ccc3c(c2)cc(C)n3C)c1C	BAZ2B inh 35µM, HP1b binding inh inconclusive, JMJD2A Tudor 35µM
O=C(NNC(=S)Nc1ccccc1Cl)c1ccccc1	none (no result: G9a inh)
COc1ccc(-c2nn3c(COc4ccccc4)nnc3s2)cc1OC	G9a inh inconclusive, Sfp inh inconclusive
O=C(c1cccc(OC2CCN(C3CCCC3)CC2)c1)N1CCCCCCC1	none
Cc1ccc2[nH]c(=O)c(CN(Cc3cccs3)C(=S)NCc3ccco3)cc2c1	Sfp inh 50µM
C=CCn1c(SCC(=O)NCCCC)nc2scc(-c3ccco3)c2c1=O	BAZ2B inh inconclusive, HP1b binding inh inconclusive, JMJD2A Tudor 56.2µM, Sfp inh 20µM
N=c1c(C(=O)NCC2CCCO2)cc2c(=O)n3ccccc3nc2n1Cc1ccco1 (stereo not given)	G9a inh inconclusive
O=C(CNC(=O)c1ccc(Cl)cc1)OCc1cc(=O)n2ccsc2n1	none (no result: Sfp inh)
N#C/C(=C\c1ccc(Cl)cc1)c1nc2ccccc2[nH]1	none (no result: Sfp inh)
